Source: PubChem
This is a sample that favours compounds with a hit; in the whole collection about 1.8% have one here.
Tb PFK block – qHTS Assay to Find Inhibitors of T. brucei phosphofructokinase; ATP-dependent 6-phosphofructokinase (Trypanosoma brucei brucei), O15648; T. brucei PFK, ADP-Glo luminescence; Potency, µM (top dose mostly 57.5 µM), inactives show at the highest dose activity, negative = inhibition, usual class: inhibitors; 0.17% of 330,000 active;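 also: 0% = uninhibited 1x PFK enzyme wells and -100% = no-enzyme wells; nearly all actives have a fitted effect of over 60% in size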
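Compounds were pin-transferred as a titration series up to 57 uM into substrate buffer (0.5 mM F6P, 0.1 mM ATP, pH 8.0), then 1.25 nM PFK was added and reactions ran 45 min before ADP-Glo detection.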
PGK inhibitor – qHTS Assay to Find Inhibitors of Phosphoglycerate Kinase. AID 602233, 2012. 0.043% of 380,000 active. Potency, µM (top dose mostly 57.5 µM), inactives show top-dose activity change, negative = inhibition, usual class: inhibitors. PGK/GAPDH coupled, Kinase-Glo luminescence, 60 min. Phosphoglycerate kinase, glycosomal (Trypanosoma brucei brucei), P07378; also: % is scaled to controls: 0 for no effect and ±100 for the full control effect; nearly all actives have a fitted effect of over 60% in size
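Luminescent ATP detection (Kinase-Glo Plus) follows a 60-minute room-temperature incubation, with wells lacking PGK as controls. Buffer: 100 mM TEA (pH 7.6), 5 mM MgCl2, 0.01% Tween-20. Coupling enzyme GAPDH (100 nM final) supplies unstable 1,3-BPG in-well.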
HEK293 tox – qHTS of GLP-1 Receptor Inverse Agonists: Cytotox Screen; HEK293 cAMP-luciferase reporter cells, luminescence, 24 h; Potency, µM (series often up to 38.3 µM), for inactives: at the top dose activity change, negative = inhibition, hits mostly inhibitors; 0.13% of 410,000 active;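 also: loss of luciferase light is scored as toxicity; % is scaled to controls: 0 for no effect and ±100 for the full control effect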
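Quantitative HTS format, 1536 wells, 200 cells/uL seeded. Compounds: 23 nL, 24 h, 37 °C. Detection: luciferase reagent, luminescence at 12 min RT; decreased signal taken as cytotoxic.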
Pin1 inh – qHTS Assay to Find Inhibitors of Pin1 | Peptidyl-prolyl cis-trans isomerase NIMA-interacting 1 (Homo sapiens), Q13526 | Pin1 FP peptide displacement, HiFluor488, 10 min | Potency, µM (series often up to 115 µM), for inactives: top-dose activity, negative = inhibition, most hits filed as inhibitors | 0.009% of 390,000 active; active = well fitted inhibition curve with a large enough effect in the polarisation, with a control signal flat, not every such curve was filed as active; inconclusive = small, poorly fitted or top-dose-only effect, or effect the other way, or a change in a side signal; inactive = no such curve, though single readings can be large or run the other way; the % refers to the polarisation; also: % is scaled to controls: 0 for no effect and ±100 for the full control effect
Target sequence (Q13526 whole entry, looked up): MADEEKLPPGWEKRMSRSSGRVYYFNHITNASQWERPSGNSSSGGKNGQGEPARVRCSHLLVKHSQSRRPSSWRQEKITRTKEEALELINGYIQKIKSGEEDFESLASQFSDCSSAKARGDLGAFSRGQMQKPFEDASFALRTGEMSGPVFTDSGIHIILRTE
GLP1R ag – qHTS of GLP-1 Receptor Agonists; Glucagon-like peptide 1 receptor (Homo sapiens), P43220; HEK293 GLP-1R CRE-luciferase, luminescence, 4-6 h; cells express a hypersensitive GLP-1R form; Potency, µM (series often up to 45.6 µM), without a hit: at the top dose activation, usual class: activators; 0.007% of 380,000 active; also: % of control where 0% means no effect
Target sequence (P43220 whole entry, looked up): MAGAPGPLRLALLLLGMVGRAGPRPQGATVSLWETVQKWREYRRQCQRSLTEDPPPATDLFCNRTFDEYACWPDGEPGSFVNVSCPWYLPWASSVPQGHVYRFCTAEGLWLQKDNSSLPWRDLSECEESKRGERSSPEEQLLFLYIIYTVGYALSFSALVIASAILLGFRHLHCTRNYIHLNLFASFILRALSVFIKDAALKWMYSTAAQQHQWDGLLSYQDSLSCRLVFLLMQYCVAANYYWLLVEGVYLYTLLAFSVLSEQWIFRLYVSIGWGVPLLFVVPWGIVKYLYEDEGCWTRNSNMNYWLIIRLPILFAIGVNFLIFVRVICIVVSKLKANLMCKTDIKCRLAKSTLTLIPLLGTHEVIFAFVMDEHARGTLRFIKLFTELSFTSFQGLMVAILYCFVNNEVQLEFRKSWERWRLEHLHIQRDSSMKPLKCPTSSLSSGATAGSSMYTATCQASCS
GLP-1R inv ag – qHTS of GLP-1 Receptor Inverse Agonists (Inhibition Mode); Glucagon-like peptide 1 receptor (Homo sapiens), P43220; HEK293 GLP-1R CRE-luciferase, luminescence, 24 h; GLP-1R form is constitutively active; Potency, µM (titrated, usually from 38.3 µM), for the others: at the highest dose activity change, negative = inhibition, hits mostly inhibitors; 1.6% of 410,000 active; AID 624417, 2012; also: % is scaled to controls: 0 for no effect and ±100 for the full control effect; nearly all actives have a fitted effect of over 55% in size
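Seeding at 200 cells/uL, 12 h culture, 24 hr compound treatment, then luciferase reagent and a luminescence read; cells are HEK293 stably expressing a constitutively active GLP-1R plus cAMP-responsive luciferase.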
Numbers without * were called inactive; i = inactive; ? = inconclusive; · = no result shown; [ ] = another dose, or the depositor's remark. Unless noted, calls follow the shape of the dose curve; as a rule, active = well fitted curve in the direction sought with a large enough effect; inconclusive = small, poorly fitted or top-dose-only effect, or another doubt; inactive = no such curve, though single readings can be large; an effect the other way counts as inactive or inconclusive. Potency is read from the fitted curve at half-maximal effect.

SMILES | Tb PFK block | PGK inhibitor | HEK293 tox | Pin1 inh | GLP1R ag | GLP-1R inv ag
CC(Nc1nc(-c2ccc(F)cc2)cs1)c1nc2cc(C(F)(F)F)ccc2n1CCOCCO (stereo not given) | · | -10% | 8% | 1% | -5% | -3%
CN(CCCNC(=O)Cn1ncc2c([nH]c3ccccc32)c1=O)Cc1ccccc1 | · | 9% | -7% | 12% | · | ?
C/C(=N\NC(=O)c1ccc(-c2ccccc2)cc1)C1C(=O)c2ccccc2C1=O | 3% | i | ? | -4% | 3% | ?
C=CCn1c(COc2ccccc2)nnc1SC(C)C(=O)N/N=C/c1cc(Cl)ccc1O (stereo not given) | -11% | 2% | -10% | ? | -17% | 8.9µM*
CCN(CC(=O)Nc1ccccc1C(F)(F)F)C(=O)c1ccccc1OCc1ccc(F)cc1 | · | -5% | -2% | -4% | -1% | 10µM*
O=C(COc1cccc(C(F)(F)F)c1)Nc1ccccc1N1CCCCC1 | -1% | i | -4% | 2% | -17% | 7%
CC(=O)c1cccc(NC(=O)N2CCC(CN3CCCCC3)CC2)c1 | · | i | 8% | -9% | · | 8%
CC(C)(C)OC(=O)N1CCC(c2c(C(=O)Nc3cccc(C(F)(F)F)c3)cnn2-c2ccc(F)cc2F)CC1 | · | -3% | 4% | 19% | · | 5µM*
COc1ccc(Nc2ncc(C(=O)N3CCN(c4cccc(Cl)c4)CC3)c3ccccc23)cc1 | · | -5% | 7% | 3% | -2% | 8.9µM*
COc1ccc(C(=O)N2CCc3cc4c(cc3C2C)OCCCO4)cc1 (stereo not given) | 2% | -4% | -9% | 1% | 9% | ?
Cc1ccc(NC(=O)C2CCCN(S(=O)(=O)c3c(C)n[nH]c3C)C2)cc1C (stereo not given) | · | -4% | ? | -4% | 2% | ?
S=C1NC2(CCCCC2)NN1c1ccccc1 | ? | -5% | -24% | -1% | 7% | ?
Cc1nn2cc(-c3ncc(C(F)(F)F)cc3Cl)cnc2c1Br | -5% | -9% | 10% | 8% | 6% | -13%
O=C1C=CCC(/C=C/c2ccccc2)O1 (stereo not given) | -12% | -6% | -15% | -2% | 5% | 2.5µM*
Cc1ccc(N2C(=O)C(CN3CCCC3)C2c2ccccc2)cc1 (stereo not given) | 3% | -2% | -7% | -4% | 6% | 10µM*
CCN(CC)CC(O)COC(c1ccccc1)c1ccccc1 (stereo not given) | 1% | 1% | 11% | -12% | -4% | -37%
Cc1ccccc1-n1nnnc1SC(C)C(=O)Nc1ccc(N2CCN(C)CC2)cc1 (stereo not given) | -2% | 0% | -26% | 4% | -1% | ?
COc1ccc(C2=Nn3c(nnc3-c3ccccc3OC)SC2)cc1OCC1CC1 | -2% | 2% | · | 5% | 4µM* | ·
COc1ccc(-c2cnc(N3CCC(C(N)=O)CC3)s2)cc1OC | · | · | · | -3% | · | ·
Cc1ccc2c(c1)C(=O)N1[C@H]3c4ccccc4OC[C@@H]3[C@H](c3ccccc3)[C@]1(C)C(=O)N2 | 2% | -11% | 11% | 34% | -3% | 11µM*
COc1ccc2[nH]cc(CCNC(=S)NCCc3ccccc3)c2c1 | -6% | i | ? | 1% | 12% | 8.9µM*
COc1cc(Cl)c(C)cc1Nc1nc2ccccc2c2nnc(C)n12 | · | i | -6% | 0% | · | 9%
CC1=CC(C)(C)n2c(O)c(N=NC(N)=S)c3cc(C)cc1c32 | 1% | 0% | 2.8µM* | 0% | 5% | 2µM*
O=S1(=O)N=C(Oc2ccccc2Br)c2ccccc21 | · | · | · | -8% | · | ·
CC(CNC(=O)C1CCN(C(=O)N2CCOc3ccc(Cl)cc32)CC1)c1ccccc1 (stereo not given) | · | -5% | 6% | 7% | · | 1%
SMILES | Tb PFK block | PGK inhibitor | HEK293 tox | Pin1 inh | GLP1R ag | GLP-1R inv ag
O=C(/C(=C(\[O-])c1ccccc1)[n+]1ccc2ccccc2c1)c1ccc([N+](=O)[O-])cc1 | 5% | -5% | -1% | -2% | 0% | -4%
COCCNC(=O)c1cc2sc3ccccc3c2s1 | 0% | -7% | -15% | -4% | 1% | -19%
Cn1c(SCCC#N)nnc1-c1ccc(F)cc1 | -3% | · | · | · | · | ·
Cc1cccc(C)c1NC(=O)CN(C)C(=O)C1CCN(c2ncnc3sc(C)c(C)c23)CC1 | -1% | -4% | 7% | -3% | 1% | ?
O=C(C=C=Nc1ccccc1)C(=O)N=C=Cc1ccccc1 | -4% | -6% | 13µM* | ? | 0% | ?
CCn1c(=N)c(C(=O)NC2CCCC2)cc2c(=O)n3ccccc3nc21 | · | 0% | 89% | ? | 1% | 18%
CCCN(C(=O)c1cc2c(s1)-c1ccccc1SC2)c1ccccc1F | · | · | 0% | 10% | · | 11µM*
CCn1c(CN2CCN(Cc3ccc(C)cc3)C(CCO)C2)nc2ccccc21 (stereo not given) | 9% | 0% | -1% | -11% | -3% | 6.3µM*
COc1ccc(Br)cc1C(C[N+](=O)[O-])c1c(N)n(C)c(=O)n(C)c1=O (stereo not given) | 2% | 1% | 10µM* | ? | -2% | ?
CN(c1ccccc1)S(=O)(=O)c1cc(C(=O)N2CCN(c3ccccn3)CC2)ccc1Cl | -1% | i | -24% | ? | -13% | 13µM*
O=C(CCl)N(C1CCCC1)C1CCS(=O)(=O)C1 (stereo not given) | 0% | i | 6% | · | -2% | 4.5µM*
COC(=O)N/N=C/c1cccs1 | 0% | -6% | -11% | -6% | 8% | 1%
O=C(c1ccc(Cl)c(Cl)c1)N1CCN(c2ccccn2)CC1 | 1% | 7% | 12% | ? | -2% | 0%
CC(=NNC(=S)N(Cc1ccccn1)Cc1ccccn1)c1cnccn1 | · | i | 4.5µM* | 9% | -5% | ?
O=C1CCCN2N=C(SCC(=O)N3N=C(c4ccc(Br)cc4)CC3c3ccc(F)cc3)SC2=N1 (stereo not given) | 1% | -2% | -4% | 23% | 1% | ?
